Values joined by “and” are separate entries in the source; they are usually repeats but may differ in a detail not shown here. Equal values may be shown once. This is part of a sample that, as a whole, favours compounds with a hit. Of some 83,000 tested, about 20% had one in any assay.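 Cell lines were cultured in 96-well plates, exposed to a single compound concentration, and assessed for percent growth 48 hours later.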 Values without a mark were called inactive. Active and inactive are the calls of the source. The calls were made as follows: active = growth percent below 10; inactive = the rest.
Each compound was assayed on MDA-MB-468 breast (assay: NCI-60 one-dose screen, 48 h (100 = growth as untreated, 0 = no growth, -100 = all killed)). Details: 10 µM unless noted.

Compound | growth
CCN(CC)CCOc1ccc(NC(=O)C(C(C)C)N2C(=O)/C(=C/c3ccc(Br)cc3)SC2=S)cc1 (stereo not given) | 63.2%
C/C(=C\CCc1ccoc1)CC/C=C(\C)CCCN1CCSCC1 | 22.6%
O=C1OCC2=C1C(c1cccc(F)c1)c1cc3c(cc1N2CCO)CCC3 (stereo not given) | -5.09% (active)
C=C(C)[C@@H]1CC[C@]2(C(N)=O)CC[C@]3(C)[C@H](CC[C@@H]4[C@@]5(C)C/C(=C/c6cccnc6)C(=O)C(C)(C)[C@@H]5CC[C@]43C)[C@@H]12 | 14.5% [100 µM]
C/C(=C(\c1ccc(OCCCN(C)C)cc1)c1ccc(OC(=O)Cc2ccccc2)cc1)c1ccc(Cl)cc1 | 84.1%
Clc1ccc2c(N/N=C/c3c[nH]c4ccccc34)ccnc2c1 | -75.9% (active)
CC(CO)(CO)C(=O)O | 99.9%
O=C(O)CN1C(=O)C=CC1=O | 104%
C=C(C)[C@@H]1CC[C@]2(C=O)CC[C@]3(C)[C@H](CC[C@@H]4[C@@]5(C)CCCNC(C)(C)[C@@H]5CC[C@]43C)[C@@H]12 | 64.6%
COc1ccc2[nH]c(O)c(/C=c3/cc4c(c(-c5ccc(F)c(OC)c5)n3)=Nc3ccccc3-4)c2c1 | -70.4% (active)
CCCNS(=O)(=O)c1ccc(Cl)cc1 | 102%
O=C1CCC23OC(c4ccccc4N12)C(O)C(O)C3O (stereo not given) | 114%
COc1cccc(Cn2c(-c3nonc3NC(C)=O)nc3ccccc32)c1 | -7.42% (active)
COc1ccc(NC(=O)c2sc3nc4c(cc3c2N)C(O)CCC4)cc1 (stereo not given) | 92.2%
COc1ccc(C2=NN(C(N)=S)C(c3ccc4c(c3)OCO4)C2)cc1 (stereo not given) | -0.33% (active)
Nc1c(C(=O)Nc2cccc3cnccc23)sc2nc3c(cc12)C(=O)CCC3 | 47.9%
COc1cc(C(=O)c2cc(C)c3[nH]c4ccc(C)cc4c3c2C)cc(OC)c1OC | -20.1% (active)
COc1cccc2c(=O)c3c(sc12)c(NCCN(C)C)nc1ccccc13 | 12.7%
O=C1Nc2ccccc2/C1=C/C(=N/c1nnc(-c2ccc(Cl)cc2)s1)c1ccccc1 | 27.8%
N/N=C(/Cc1ccccc1)NNC(N)=S | 115%

Compound | growth
CC1(C)[C@H](O)CC[C@]2(C)[C@@H]1CC[C@@]13C[C@@H](CC[C@H]12)[C@@](O)(CO)C3 | 106%
Clc1ccc(CNc2ccc3nc(CCC4CCCCC4)[nH]c3c2)cc1 | -43.5% (active)
S=C(c1ccc2c(c1)OCO2)N1CCN(c2cccc(Cl)c2)CC1 | 6.42% (active)
CC(=O)Nc1cccc2c1CCCC2 | 100% and 91.1%
COc1cccc(C(=O)OCCn2nc3c4c(cccc42)C(=O)c2ccccc2-3)c1O | 24.9%
CCCCCCCCCCCCCCCCCC1=NC(C)(C)CN1CCO | -69% (active)
C=CCN1C(=O)/C(=C/C(=O)OC)S/C1=N\NC(=O)c1cc2ccc1/C=C\c1ccc(cc1)/C=C\2 | 76.3%
C/C(=N\O)[C@@H]1CC[C@]2(CO)CC[C@]3(C)[C@H](CC[C@@H]4[C@@]5(C)CCCNC(C)(C)[C@@H]5CC[C@]43C)[C@@H]12 | 74.6%
N#CC1=C(N)Oc2c(ccc3ccccc23)C1c1cc2ccccc2n2nnnc12 (stereo not given) | -8.83% (active)
CSc1nc2c(c(=O)n1C)CN(Cc1ccccc1)C(=O)CN2 | 71.3%
Cc1cc(NCCN(C(C)C)C(C)C)nc(/N=C(\N)Nc2ccc(Cl)c(C(F)(F)F)c2)n1 | -98.6% (active)
CC1=NN(C(=O)c2nn(-c3ccc(Cl)cc3)cc2O)C(=O)C1 | 54.6%
O=C(NCc1ccco1)Nc1cccc2c(NC(=O)NCc3ccco3)cccc12 | 85.7% [100 µM]
Fc1ccc(-c2ccnc3nc(-c4ccncc4)nn23)cc1 | 111%
COc1ccc(/C=C2/CN(CCC#N)C/C(=C\c3ccc(OC)cc3)C2=O)cc1 | -28% (active)
Nc1nc2c(c3cnccc13)C(c1cccc(Cl)c1)Cc1cnccc1-2 (stereo not given) | -15.9% (active)
Cc1ccc(S(=O)(=O)N2CCC(=O)c3ccccc32)cc1 | 25.7%
COc1ccc(-n2c(SCc3nnc(NC(=O)c4ccc(Br)cc4)s3)nc3cc(OC)c(OC)cc3c2=O)cc1 | 93.6%
CCC(=O)c1cc([N+](=O)[O-])c(Br)s1 | 74.6%
COC(=O)[C@@H]1CCCN1C(=O)[C@H]1CCCN1C(=O)[C@@H](Cc1c[nH]c2ccccc12)NC(=S)Nc1cc(C(F)(F)F)cc(C(F)(F)F)c1 | 29.2%

Reference: PubChem BioAssay (NCI)
